GLP1R inv ag = acts as inverse agonist at human GLP-1 receptor; HEK293 GLP-1R CRE-luciferase, luminescence, 24 h; GLP-1R form is constitutively active; Potency, µM (titrated, usually from 38.3 µM), inactives show at the highest dose activity change, negative = inhibition, hits mostly inhibitors; P43220; AID 624417; hit rate 1.6% among 410,000; also: % is scaled to controls: 0 for no effect and ±100 for the full control effect; nearly all actives have a fitted effect of over 55% in size
Target sequence (P43220 whole entry, looked up): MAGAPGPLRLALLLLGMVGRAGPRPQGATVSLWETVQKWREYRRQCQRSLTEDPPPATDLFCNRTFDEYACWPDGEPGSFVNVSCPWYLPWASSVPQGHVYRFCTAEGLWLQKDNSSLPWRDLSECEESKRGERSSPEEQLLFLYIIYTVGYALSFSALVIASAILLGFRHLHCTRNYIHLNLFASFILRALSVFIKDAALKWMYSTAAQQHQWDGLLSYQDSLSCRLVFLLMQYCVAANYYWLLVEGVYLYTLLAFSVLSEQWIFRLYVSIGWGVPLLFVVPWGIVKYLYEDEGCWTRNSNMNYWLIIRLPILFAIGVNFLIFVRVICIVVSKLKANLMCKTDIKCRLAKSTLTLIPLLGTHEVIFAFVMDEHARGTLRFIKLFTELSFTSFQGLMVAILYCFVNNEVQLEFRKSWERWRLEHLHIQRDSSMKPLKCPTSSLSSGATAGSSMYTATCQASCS
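Cells are plated, allowed 12 hours at 37 deg C, then treated with compounds for 24 hr before luciferase detection reagent is added and luminescence is read after 12 min at room temperature. The HEK293 line carries constitutively active GLP-1R with a cAMP-responsive reporter.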
GLP1R ag = agonists of human GLP-1 receptor. hit rate 0.007% among 380,000. Potency, µM (doses to about 45.6 µM), for the others: at the highest dose activation, usual class: activators. AID 624172. HEK293 GLP-1R CRE-luciferase, luminescence, 4-6 h; cells express a hypersensitive GLP-1R form. P43220; also: % of control where 0% means no effect
GLP1R cytotox = cytotoxicity in counter-screen for GLP-1R inverse agonists; HEK293 cAMP-luciferase reporter cells, luminescence, 24 h; Potency, µM (highest dose often 38.3 µM), for the others: at the top dose activity change, negative = inhibition, hits mostly inhibitors; hit rate 0.13% among 410,000; AID 624418;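 also: loss of luciferase light is scored as toxicity; % is scaled to controls: 0 for no effect and ±100 for the full control effect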
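A 23 nL compound transfer followed 12 hours of cell culture at 37 deg C; exposure then lasted 24 hr. Luciferase assay detection reagent was dispensed and plates read for luminescence after a 12 min room-temperature wait.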
Gal4-VP16 FLuc = inhibits Gal4-VP16 luciferase reporter, ROR gamma counter-screen. Drosophila S2 Gal4-VP16 UAS-luciferase, luminescence, 20 h. Potency, µM (top dose mostly 53.6 µM), inactives show at the highest dose activity, negative = inhibition, hits mostly inhibitors. hit rate 3.5% among 310,000. AID 2546;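 also: Gal4-VP16 expression switched on by copper sulfate through the metallothionein promoter; % is scaled to controls: 0 for no effect and ±100 for the full control effect; nearly all actives have a fitted effect of over 50% in size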
RORg inh = inhibitors of mouse ROR gamma transcriptional activity. P51450. Drosophila S2 Gal4-RORgamma UAS-luciferase reporter, 20 h. Potency, µM (top dose mostly 53.6 µM), for the others: at the highest dose activity change, negative = inhibition, actives largely listed as inhibitors. hit rate 5.4% among 310,000. AID 2551; also: % is scaled to controls: 0 for no effect and ±100 for the full control effect; nearly all actives have a fitted effect of over 60% in size
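A Gal4/UAS one-hybrid system in insect cells: metallothionein-promoter Gal4–ROR gamma fusion plus Photinus luciferase reporter. Copper sulfate 700 uM final, 20 hr ambient incubation, luminescent detection after 10 min with reagent.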
Starred values were filed as active, the others as inactive; i = inactive; ? = inconclusive; nt = not tested or not shown; [ ] = remark or other dose. Hits are enriched below; roughly 5.9% of the tested compounds scored in any of these assays. Calls follow the shape of the dose curve; as a rule, active = well fitted curve in the direction sought with a large enough effect; inconclusive = small, poorly fitted or top-dose-only effect, or another doubt; inactive = no such curve, though single readings can be large; an effect the other way counts as inactive or inconclusive. Potency is read from the fitted curve at half-maximal effect.

SMILES | GLP1R inv ag | GLP1R ag | GLP1R cytotox | Gal4-VP16 FLuc | RORg inh
CCOC(=O)c1c(NC(=O)C(NCCN(C)C)c2ccccc2)sc2c1CCCC2 (stereo not given) | ? | 19.8% | 3.98µM* | 11.2µM* | 3.55µM*
Fc1ccc(N2CCN(c3nc4ccccc4c4nc(-c5cccnc5)nn34)CC2)cc1 | -0.2% | nt | -4.4% | nt | nt
S=c1nc2c(n[nH]1)c1ccccc1n2CCc1ccccc1 | 20.4% | 0.1% | -11.4% | 1.41µM* | 2.24µM*
COc1cc2c(cc1OC)C(COc1ccc3c(C)cc(=O)oc3c1)N(C(=O)c1cccc(OC)c1OC)CC2 (stereo not given) | 29.5% | nt | 0.3% | nt | nt
C/C(=N\NC(=O)c1nc2ccccn2c1C)c1cc2ccccc2o1 | 87.0% | 8.5% | 18.9% | ? | 12.6µM*
COc1cc(CN(C)c2ccc(S(=O)(=O)N3CCCC3)cn2)ccc1OC(F)F | -60.1% | 35.1% | 13.7% | nt | nt
Nc1c(Cl)cnn(-c2ccccc2)c1=O | 15.1% | 8.4% | 2.3% | nt | nt
C(=N\Nc1nc(Nc2ccccc2)nc(N2CCCCC2)n1)/c1ccco1 | nt | nt | nt | 12.6µM* | 2.24µM*
CCCNC(=O)CNC(=S)N(Cc1ccccc1F)C1CCCCC1 | ? | 12.7% | 12.1% | -22.9% | ?
O=c1c(O)c(-c2ccc(O)cc2)oc2ccc(O)cc12 | nt | nt | nt | -2.7% | ?
CC1=C(C(=O)OC2CCCCC2)C(c2ccc(C)o2)C2=C(CCCC2=O)N1 (stereo not given) | ? | 3.0% | 1.8% | 1.8% | 16.5%
COc1cc2c(cc1NC(=O)Nc1ccccc1)oc1ccccc12 | ? | -10.7% | -20.4% | -11.2% | ?
CN1CCN(c2ncc3c(n2)CCN(Cc2ccc(Br)s2)C3)CC1 | 3.16µM* | nt | -20.6% | nt | nt
CCOC(=O)C1(CCc2ccccc2)CCN(C(=O)[C@@H]2C[C@@H](C)NC(=S)N2)CC1 | ? | 5.1% | -1.7% | ? | 11.2µM*
CS(=O)(=O)N1CCc2cc(C(=O)Nc3ccc(S(N)(=O)=O)cc3)ccc21 | 0.8% | nt | 5.7% | nt | nt
COc1ccc(C(=O)Nc2ccc3c(c2)Cc2ccccc2-3)cc1 | -21.0% | 3.3% | 18.6% | 1.8% | -23.6%
COc1ccc(CCNC(=S)NC(=O)c2ccccc2)cc1C | ? | 19.3% | ? | ? | 10µM*
Nc1c(S(=O)(=O)c2ccccc2)c2nc3ccccc3nc2n1/N=C/c1ccco1 | 6.6% | -16.3% | 9.8% | -23.5% | -34.6%
COc1cccc(C(=O)NNC2=C(C(=O)C(F)(F)F)CCC2)c1 | ? | 8.5% | -14.1% | ? | 5.62µM*
Cc1ccc2nc(SCC(=O)Nc3ccc4c(c3)CCC4)[nH]c2c1 | ? | 1.1% | -7.7% | 11.2µM* | ?
CC(C)C[C@@H](CC(=O)N[C@@H](CCC(=O)O)CC(=O)O)NC(=O)[C@@H]1CCCC[C@H]1NC(=O)C[C@@H](NC(=O)C[C@H](CO)NC(=O)[C@@H]1CNCC[C@H]1N)C(C)C | nt | nt | nt | 0.2% | -2.6%
CCc1c(C(=O)NNC(=S)NC2CCCCC2)csc1C | ? | 13.8% | -2.8% | ? | 1.12µM*
COc1cccc(CC2(CO)CCCN(Cc3cn[nH]c3C3CCCCC3)C2)c1 (stereo not given) | ? | 3.7% | 5.7% | 1.7% | 0.4%
Clc1ccc(N=c2ssnc2Cl)nc1 | 6.0% | -6.2% | 6.4% | -6.8% | 10µM*
CCOc1ccc(NC(=S)N/N=C(\C)Cc2ccc(OC)cc2)cc1 | -7.6% | 0.3% | -20.5% | ? | 11.8%[10 µM]
SMILES | GLP1R inv ag | GLP1R ag | GLP1R cytotox | Gal4-VP16 FLuc | RORg inh
Cc1cc(C)n2nc(C(=O)N/N=C/c3c4ccccc4cc4ccccc34)nc2n1 | 28.2% | 33.4% | 31.2% | 17.8µM* | 35.5µM*
Cc1oc2ncn(CC(C)C)c(=O)c2c1C(=O)N(Cc1ccccc1)C(C)C | -28.5% | nt | -11.3% | nt | nt
CCc1nc(N2CCCCC2C)c2oc3ccccc3c2n1 (stereo not given) | 0.0% | 12.3% | 4.8% | ? | 17.8µM*
O=C(NC(=S)N1CCCCC1)c1csc([N+](=O)[O-])c1 | -14.4% | 2.1% | ? | 1.12µM* | 0.355µM*
CCCCCCC1=Cc2cc(OC)c(OC)cc2C(C(C(C)=O)C(=O)OC)O1 (stereo not given) | nt | nt | nt | 10.5%[10 µM] | 40.8%[10 µM]
CCC(=O)Nc1ccc(Cl)c(NC(=S)NC(=O)c2cc3ccccc3o2)c1 | 1.9% | -9.0% | -12.1% | 3.55µM* | ?
CCCN1CCC(=O)N(C(CSc2ccc(C)cc2)CC(C)C)CC1 (stereo not given) | nt | nt | nt | -1.2% | 37.9%
COc1ccc(/C=N/NC(=O)c2ccc(Br)cc2)c(OC)c1 | 2.8% | 10.5% | -6.0% | -16.2% | 11.2µM*
CCn1cc(C(=O)NCCCN2CC(C)CC(C)C2)c(=O)c2cc(S(=O)(=O)N(C)C3CCCCC3)ccc21 (stereo not given) | -27.8% | 4.8% | -14.9% | 3.4% | 1.4%
O=C(NCC(c1cccnc1)N1CCc2ccccc2C1)C(=O)Nc1ccccc1F (stereo not given) | -15.1% | nt | 0.5% | nt | nt
COc1ccc(C(=O)N2c3ccc(C)cc3C(C)(c3ccccc3)CC2(C)C)cc1 (stereo not given) | 10µM* | nt | 6.4% | nt | nt
COc1ccc(CCN(Cc2ccccn2)C(=S)Nc2ccccc2F)cc1OC | 11.4% | 0.3% | -0.9% | -4.1%[10 µM] | 12.6µM*
COc1ccc(OC)c(NC(=O)CC2SC(=Nc3ccc(F)cc3)N(CCC3=CCCCC3)C2=O)c1 (stereo not given) | 4.47µM* | 9.6% | -7.8% | ? | ?
C=CCOC(=O)N[C@H](c1ccccc1)C(C(C)=O)C(C)=O | nt | nt | nt | -1.3% | -5.4%
CCCCCC(=O)NC(=S)Nc1ccc(Cl)cn1 | ? | 3.3% | ? | 7.94µM* | 7.08µM*
COc1ccc(C=O)cc1CSc1ccccn1 | -1.1% | 3.3% | 4.0% | 3.6% | -2.6%
OC(COc1ccccc1)CN(Cc1ccccc1)CC(O)COc1ccccc1 (stereo not given) | ? | -1.6% | 8.2% | nt | nt
Cc1[nH]c2ccc(-c3n[nH]c(=S)n3C)cc2c1C | 16.0% | 6.2% | -12.6% | ? | 11.2µM*
O=C(NCC1CCCCC1)c1nnc(C(=O)NCC2CCCCC2)c2c1[nH]c1ccccc12 | nt | nt | nt | 1.4% | 8.9%
S=c1[nH]nc(CNc2ccc(Cl)cc2)n1Cc1ccccc1 | -11.5% | 2.0% | -4.7% | -17.1% | 3.55µM*
CC1CCN(c2ccc(NC(=S)NC(=O)c3ccco3)cc2)CC1 | ? | -0.3% | ? | 7.08µM* | 3.16µM*
O=P1(O)Oc2c(c(-c3ccccc3)cc3ccc4ccccc4c23)-c2c(-c3ccccc3)cc3ccc4ccccc4c3c2O1 | nt | nt | nt | -6.1% | -23.2%
CCn1c(-c2csc(-c3ccc(Cl)cc3)n2)n[nH]c1=S | 5.5% | -14.6% | 4.8% | ? | 1.26µM*
COCc1cc(=O)[nH]c(-c2csc(C)n2)n1 | 10.7% | -0.1% | 13.8% | 0.2% | -14.5%
CC(C1CC2CCC1C2)n1c(-c2cccs2)n[nH]c1=S (stereo not given) | 5.01µM* | 12.7% | -0.5% | ? | 0.794µM*
CC1(C)CC2CC(C)(CN2S(=O)(=O)c2ccc(C(=O)Nc3ccc(S(=O)(=O)N4CCOCC4)cc3)cc2)C1 (stereo not given) | 11.2µM* | 0.6% | 10.9% | ? | ?
COc1ccc(OC)c(CCNC(=O)c2c(C)nn(-c3ccc(F)cc3)c2-n2cccc2)c1 | ? | 6.1% | 1.1% | nt | nt

Assay outcomes from PubChem.
